HT1080-NT tox: qHTS for induction of synthetic lethality in tumor cells producing 2HG: qHTS for the HT-1080-NT fibrosarcoma cell line | HT-1080-NT fibrosarcoma viability, CellTiter-Glo ATP luminescence, 48 h | Potency, µM (highest dose often 46.1 µM), for the others: top-dose activity, negative = less viability, actives largely listed as cytotoxic | hit rate 1.6% among 360,000;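 also: NT is the 2HG producing partner of a matched IDH1 knockdown line; 0% = DMSO-treated cells and -100% = media-only wells without cells; nearly all actives have a fitted effect of over 55% in size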
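Fibrosarcoma NT cells, 750 per well in 5% FBS RPMI, were exposed to compound for 48 hours. Viability: CellTiter-Glo luminescence.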
MCF10A rerep: A quantitative high throughput screen for small molecules that induce DNA re-replication in MCF 10a normal breast cells. MCF 10A DNA re-replication, Hoechst nuclear intensity, 48 h. Potency, µM (highest dose often 46.1 µM), inactives show at the top dose activity, positive = re-replication, hits mostly activators. hit rate 2.9% among 350,000. AID 624296, 2012; also: % of control where 0% means no effect; nearly all actives have a fitted effect of over 50% in size
KB-3-1 cytotox: qHTS assay for MDR1-selective chemotherapeutics: Primary screen using the parental adenocarcinoma cell KB-3-1; KB-3-1 viability, CellTiter-Glo ATP luminescence, 72 h; AID 1347075, 2019; Potency, µM (highest dose often 46.1 µM), hits mostly cytotoxic; hit rate 1.4% among 400,000; also: % is scaled to controls: 0 for no effect and ±100 for the full control effect; nearly all actives have a fitted effect of over 60% in size
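Parental KB-3-1 viability, qHTS format: 72 h compound exposure, 37 °C; CellTiter-Glo; media-only wells and DMSO plates as controls; concentration-effect fits on corrected data.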
SW480 rerep: A quantitative high throughput screen for small molecules that induce DNA re-replication in SW480 colon adenocarcinoma cells; hit rate 1.8% among 340,000; SW480 DNA re-replication, Hoechst DNA content imaging, 48 h; AID 624297, 2012; Potency, µM (titrated, usually from 46.1 µM), inactives show at the highest dose re-replication activation, most hits filed as activators; also: % of control where 0% means no effect; nearly all actives have a fitted effect of over 55% in size
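SW480 cells exposed to compounds for 48 hr at 37 C, 5% CO2, then Hoechst-stained 40 min. Nuclear DNA content imaged by fluorescence scanning (405 nm excitation, 500-530 nm emission); re-replication scored as increased high-intensity nuclei.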
KB-V1 MDR tox: qHTS assay for MDR1-selective chemotherapeutics: Primary screen using the drug-selected MDR subline cells KB-V1 | KB-V1 MDR cells viability, CellTiter-Glo, 72 h | hit rate 3.4% among 400,000 | Potency, µM (titrated, usually from 46.1 µM), actives largely listed as cytotoxic; also: % is scaled to controls: 0 for no effect and ±100 for the full control effect; nearly all actives have a fitted effect of over 60% in size
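Potencies derive from concentration-effect curves fitted to normalized luminescence (CellTiter-Glo) of KB-V1 cells treated for 72 h at 37 degrees C in phenol-red-free DMEM containing 10% FBS.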
HT1080 IDH1KD tx: qHTS for induction of synthetic lethality in tumor cells producing 2HG: qHTS for the HT-1080-IDH1KD cell line; HT-1080 IDH1 knockdown viability, ATP luminescence, 48 h; Potency, µM (titrated, usually from 46.1 µM), without a hit: at the top dose activity, negative = toxicity, actives largely listed as cytotoxic; hit rate 2% among 360,000; AID 686971, 2013;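 also: 0% = DMSO wells and -100% = cell-free medium wells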
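In this qHTS, HT-1080 cells depleted of IDH1 are exposed for 48 h at 37 °C to compound titrations. Toxicity is scored from CellTiter-Glo luminescence, with DMSO as full viability and medium alone as none.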
Active calls of the source: *; i = inactive; ? = inconclusive; · = no result shown; ! = a repeat was not active; [ ] = dose if it differs, or a comment. Compounds with a hit are over-represented: about 8% of the library has one in this group of screens. Calls follow the shape of the dose curve; as a rule, active = well fitted curve in the direction sought with a large enough effect; inconclusive = small, poorly fitted or top-dose-only effect, or another doubt; inactive = no such curve, though single readings can be large; an effect the other way counts as inactive or inconclusive. Potency is read from the fitted curve at half-maximal effect.

SMILES	HT1080-NT tox	MCF10A rerep	KB-3-1 cytotox	SW480 rerep	KB-V1 MDR tox	HT1080 IDH1KD tx
CCOC(=O)[C@]12CCCC=C1N(Cc1cccc3ccccc13)C(=O)[C@H](CC(=O)NCc1cccc(C(F)(F)F)c1)C2	?	·	i	·	i	-23%
O=C(Cn1ncc2c([nH]c3ccccc32)c1=O)Nc1cc(F)ccc1F	·	·	i	·	i	·
Cc1[nH]n(-c2ccccc2)c(=O)c1N=Nc1ccccc1O	15µM*	7%	9.2µM*	?	i	9.2µM*
CC(=O)c1ccc(N=Nc2ccc(C)cc2)cc1	12%	12%	i	5%	i	6%
O=C(CN1CCCCC1)Nc1ccccc1Oc1ccccc1	?	18µM*	i	-122%	i	-2%
O=C1/C(=C/c2ccc([N+](=O)[O-])cc2)C=C(c2ccccc2)N1c1ccc(O)cc1	-15%	18µM*	?	?	5.8µM*	?
COc1ccccc1NC(=O)Cn1cnc2sc(C)c(S(=O)(=O)N3CCCCC3)c2c1=O	16%	-2%	i	-38%	9.2µM*	13%
Cc1ccc(SCc2nn(C)c(Cl)c2C=O)cc1	2%	2%	i	-3%	?	-19%
COc1ccc(C2C(C(N)=O)=C(C)Nc3nc(CCCO)nn32)c(OC)c1 (stereo not given)	·	·	i	·	i	·
COc1ccc(OC)c(C(Cc2ccnc3ccccc23)Cc2ccnc3ccccc23)c1	·	·	i	·	i	·
CCn1c(CN2CCCCC2)nc2cc(NC(=O)COc3cc(C)ccc3C(C)C)ccc21	·	·	?	·	i	·
CN(C)CCCNc1cc(Cl)c(S(=O)(=O)N2CCCCC2)cc1C(=O)O	5%	2.6µM*	i	-3%	i	-3%
CCN(Cc1ccccc1)C(c1ccc(C(F)(F)F)cc1)c1nnnn1C(C)(C)C (stereo not given)	-2%	?	16µM*	4%[9.22 µM]	21µM*	-1%
Cc1ccnc(NC(c2ccsc2)c2ccc3ccc(C)nc3c2O)c1 (stereo not given)	?	?	i	?	i	15µM*
CC(=O)Nc1ccc(S(=O)(=O)Nc2cccc(-c3csc(C)n3)c2)cc1	-27%	-1%	i	18%	i	?
Cc1ccc(OCC(=O)Oc2cccc(C)c2)cc1	0%	0%	i	-19%	i	0%
CC(C)(C)N1C(=O)Cc2c1nc(N)c1c(N)nc(N3CCCCC3CO)c(C#N)c21 (stereo not given)	-8%	15µM*	?	8%	?	-1%
N#Cc1ccc(/C=C/C(=O)c2ccccc2)cc1	?	21µM*	i	0%	i	?
CCOCCCn1c(=N)c(S(=O)(=O)c2ccccc2)cc2c(=O)n3cc(C)ccc3nc21	6%	8.2µM*	i	5.8µM*	?	14%
Cc1cc(C)n2nc(SCC(=O)N3CCN(c4ccccc4)CC3)nc2n1	10%	-2%	i	-3%	12µM*	9%
Cc1ccc(OCC(=O)Nc2ccc3c(c2)nc(CCN2CCN(c4ccccn4)CC2)n3C)cc1	21µM*	·	i	·	i	21µM*
O=C(Nc1ncc2c(n1)CC(c1ccccc1)CC2=O)c1ccco1 (stereo not given)	-7%	1%	i	2%	i	5%
COc1ccccc1-n1c(SCC(=O)NCc2ccc3c(c2)OCO3)nc2cc([N+](=O)[O-])ccc21	-23%	16%	i	5%	i	-15%
CC(CN1CCN(CC(C)C(=O)c2ccccc2)CC1)C(=O)c1ccccc1 (stereo not given)	-5%	7%	i	2%	i	2%
CC(C)[C@H](NC(=O)c1ccccc1F)C(=O)NC1CCCCCCC1	0%	18µM*	·	-3%	·	2%
SMILES	HT1080-NT tox	MCF10A rerep	KB-3-1 cytotox	SW480 rerep	KB-V1 MDR tox	HT1080 IDH1KD tx
COc1ccc(C(=O)/C=C2\C(=O)Nc3ccc(Br)cc32)cc1	?	7.3µM*	?	?	?	?
O=C(Nc1ccc2nc(-c3ccccn3)c(-c3ccccn3)nc2c1)N1CCCC1	·	·	i	·	i	·
O=C(CCS(=O)(=O)c1ccccc1)Nc1nc(-c2ccc(F)cc2)cs1	?	26%	i	?	i	21µM*
Cc1ccc(C2=NNC(=Nc3ccc(F)cc3)SC2)cc1	?	-8%	i	25%	?	?
O=C(COc1ccc(S(=O)(=O)N2CCOCC2)cc1Cl)NC1CCCCC1	-6%	2%	·	3%	·	-9%
O=C(c1ccccc1)c1ccc(OCC(O)CNCc2cccc(Cl)c2)cc1 (stereo not given)	?	21µM*	i	-3%	i	?
O=S1(=O)N[C@H](Cc2ccccc2)COc2cc(N3CCC[C@@H]3CO)ccc21	?	·	21µM*	·	i	23µM*
O=C1Cc2ccccc2Sc2c(OCCN3CCCCC3)cccc21	-1%	?	i	?	?	-5%
COc1ccc(N(CC(=O)NC2CCCC2)C(=O)Cn2nnc(-c3ccc(C)cc3)n2)cc1	-2%	1%	i	-4%	16µM*	-19%
O=C(CCCCCn1c(=O)[nH]c2ccccc2c1=O)NCc1cccc(Cl)c1	·	·	i	·	i	·
Cc1cc(-n2c(C)nc3ccccc3c2=O)ccc1NC(=O)c1cccc([N+](=O)[O-])c1	·	·	i	·	i	·
Cc1ccc(NC(=O)CSc2nc(-c3ccco3)cc(C(F)(F)F)n2)cc1C	10µM*	1.2µM*	4.1µM*!	2.6µM*	4.1µM*	2.5µM*
COc1cc(OC)cc(C(=O)NC(=S)NCCc2ccccc2)c1	?	1%	i	?	i	35µM*
COc1cc(OC)c(NC(=O)NCCn2nnc3cc(S(=O)(=O)N(C)C)ccc32)cc1Cl	·	·	i	·	i	·
Nc1nonc1-n1nnc(C(=O)N/N=C/c2ccc(Cl)cc2Cl)c1CN1CCCC1	-5%	-3%	i	3.7µM*	i	-3%
CCOc1cc(OCC)c(C(=O)CCC(=O)O)cc1OCC	·	7%	·	-6%	·	·
N=c1c2c(-c3ccccc3)c(-c3ccccc3)oc2ncn1CCN1CCOCC1	?	13%	?	-2%	?	?
Oc1ccc(C=NNC(=S)Nc2ccccc2)nc1	?	·	16µM*	·	i	4.6µM*
O=C(CCCCCn1c(=S)[nH]c2cc3c(cc2c1=O)OCO3)N1CCN(C(=O)c2ccco2)CC1	-24%	-181%[0.0737 µM]	i	1%	i	-3%

High-throughput results: PubChem, National Center for Advancing Translational Sciences (NCATS)
